The results in this text go back to PubChem BioAssay AID720541 (National Center for Advancing Translational Sciences (NCATS), 2013).

Several values for one entry are separate records, joined by “and”; a condition that tells them apart may be missing. Equal values may be shown once. The campaign covered roughly 1,300 compounds. About 420 (32%) were called active. Roughly 32% stayed inconclusive and do not appear here. The call rests on the fitted dose curve; in most records, active means well fitted inhibition curve with a large enough effect; inconclusive means small, poorly fitted or top-dose-only effect; inactive means no such curve, though single readings can be large or run the other way. This is one part of the list. Entries that show only a call come without a potency. More than one record can exist for a structure, and the calls need not agree.
Potency means the concentration at half of the fitted maximal effect.

The test has as its target C-terminal-binding protein 1 (Homo sapiens) (UniProt Q13363). Put plainly: qHTS for Inhibitors of the Phosphatase Activity of Eya2: Carboxyl-terminal binding protein (CtBP) Counterscreen for Cherry-picked Compounds. Further: nearly all actives have a fitted effect of over 65% in size. The conditions noted are these: purified protein-protein binding, AlphaScreen, 3 h; series mostly up to 46.1 µM. The text has this:
The Eya protein family is an essential co-activator of the Six1 transcription factor. Six1 is a developmental gene that is abnormally re-expressed in a large percentage of breast cancers. This over-expression plays a causal role in the initiation and metastatic development of breast cancers. The Eya family of protein is also found to contain a unique HAD phosphatase domain with protein tyrosine phosphatase activity which can potentially play a role in Six1-mediated breast tumorigenesis. Recently, Eya2 is found to dephosphorylate the histone variant H2AX and direct cells towards DNA repair instead of apoptosis in the event of DNA damage.
A 1536 well format, fluorescence based qHTS assay was developed and used to target the phosphatase activity of Eya2 (AID 488837). In addition, a CtBP counterscreen was developed using the AlphaScreen technology to evaluate compound selectivity to target […]. The data herein reports the activity of the cherry-picked compounds against the CtBP AlphaScreen. Compounds that are active or have > 100 fold selectivity vs. the Eya2 activity were excluded for further characterization. Inactivity is the desired outcome for the CtBP counterscreen.
NIH Chemical Genomics Center [NCGC]
NIH Molecular Libraries Probe Centers Network [MLPCN]
Assay Submitter (PI): Rui Zhao, University of Colorado Denver
Four microliters of reagent (25 nM GST-E1A, 25 nM CtBP-6x HIS) was dispensed in a 1536 well Greiner plates. Twenty-three nanoliter of test compounds (final concentration of 2.5 nM - 46 uM) and positive control E1A peptide inhibitor (final concentration of 0.14 nM - 4.6 uM) were added to the plates using the Kalypsys pintool equipped with a 1536 pin head. The plates was then incubated at room temperature for 2 hours followed by addition of 1 uL Alpha bead donor / acceptor mix (20 ug/mL final concentration). The assay plates were incubated for additional 1 hour at room temperature and protected from light. The AlphaScreen signal was obtained using the PerkinElmer EnVision plate reader using the 680 nm excitation and 520 - 620 nm emission filters. The data was normalized to the E1A peptide inhibitor for maximum inhibition and DMSO treated wells as negative control.
(In general: qHTS replaces the single test concentration by a dilution series.)
`Cc1c(C(=O)O)c(O)cc2c1C(=O)c1c(O)c([C@H]3O[C@H](CO)[C@@H](O)[C@H](O)[C@H]3O)c(O)c(O)c1C2=O`: the Potency is 19 µM (active). As to `O=C(Nc1ccon1)c1ccc(N2CCCCC2)c([N+](=O)[O-])c1`, the Potency entry is “inactive”. As for `CC1=CC(C)(C)Nc2ccc(OC(=O)CN3C(=O)c4ccccc4C3=O)cc21`, the Potency result is “inactive”.

For the compound `O=C1N=c2ccccc2=C1c1sc(Nc2cccc(O)c2)nc1O`, the Potency entry was “inactive”. Under `Cc1oc2c(Cl)c(Cl)c(O)c(CN(C)C)c2c1C(=O)c1ccc(Cl)cc1` stands 15.1 µM (active).

As to `CCOc1ccc2[nH]cc(-c3csc(N)n3)c2c1`, the Potency is 12 µM (active). As for `COc1cc(OC)c(OC)cc1/C=C1\C=Cc2ccccc21`, the Potency was 12 µM (active). With `Cc1cc2nc(-c3ccco3)c(Cc3cccc(F)c3)n2c(C)c1Br`, the Potency entry is “inactive”. To `C[C@@H](NC(=O)c1nc[nH]c1C(=O)N[C@@H](Cc1ccccc1)C(=O)OC(C)(C)C)c1ccccc1` belongs “inactive”; to `Cc1oc(-c2ccc(-c3ccccc3)cc2)nc1CN(C)C1CCOC1` (stereo not drawn), “inactive”. To `COc1cc(OC)c(OC)cc1CCC(C)NCCC(c1ccccc1)c1ccccc1` (stereo not drawn) belongs 13.5 µM (active). As to `CCCCC(Sc1ccc2nnc(-c3ccccn3)n2n1)C(=O)O` (stereo not drawn), the Potency is 13.5 µM (active). To `COc1ccc2nc(NC(=S)NC(=O)c3ccco3)sc2c1` belongs “inactive”; to `CN(C)S(=O)(=O)c1cccc(NC(=O)COc2ccccc2C(=O)Nc2ccccc2)c1`, 10.7 µM (active). Under `O=C(COC(=O)c1cc(-c2cccnc2)nc2ccccc12)Nc1ccc(F)cc1F` stands “inactive”. Under `Cc1c(CCO)c(=O)n(-c2ccccc2)n1S(=O)(=O)c1c(Cl)cc(Cl)cc1Cl` stands “inactive”. Turning to `CC1Cc2ccccc2N1NC(=O)c1ccc(Cl)c(S(N)(=O)=O)c1` (stereo not drawn), the Potency result is “inactive”.

As to `O=c1c(CO)cc(CO)cc(CO)c1O`, the Potency is 9.53 µM (active). As for `CCN(CC)c1ccc(/C=C/c2c(C)cnc3ccc(C)cc23)cc1`, the Potency was 8.49 µM (active).

Regarding `Cc1ccc(C(=O)Nc2cccc(-c3nc4ncccc4o3)c2)cc1`, the Potency entry is “inactive”. In the case of `COCCn1c(C)cc(C(=O)COC(=O)c2ccccc2Br)c1C`, the Potency result was “inactive”. Under `CCOC(=O)Cc1nnc(NC(=O)C(CC)Sc2nnc3c4ccccc4n(C)c3n2)s1` (stereo not drawn) stands 13.5 µM (active). As for `COc1ccc(Nc2cc3n(c(=O)n2)CCc2cc(OC)c(OC)cc2-3)c(C)c1`, the Potency is 12 µM (active).

`COc1ccccc1CNC(=O)CCCc1cn(C)c2ccccc12`: the Potency entry is “inactive”. To `CC(=O)Oc1ccc2nonc2c1OC(C)=O` belongs “inactive”. Under `CCN(CC)c1ccc(/C=C2\C=Cc3ccccc32)cc1` stands 7.57 µM (active). Regarding `COc1ccc(NC(=O)c2[nH]c(C)c(C(C)=O)c2C)cc1Cl`, the Potency entry is “inactive”. To `CCCc1ccc(C#N)c(SC2CC(=O)N(c3ccc(OC)cc3)C2=O)n1` (stereo not drawn) belongs “inactive”. To `CCN(CC)c1ccc(N=Cc2cc(Br)ccc2O)cc1` belongs “inactive”; to `CCOC(=O)c1nc(Nc2ccc(Nc3ccccc3)cc2)c2ccccc2n1`, 13.5 µM (active). To `O=C(NCc1ccccc1)c1ccc2nc(-c3ccco3)c(-c3ccco3)nc2c1` belongs 16.9 µM (active); to `O=C(CSc1ccc2c(c1)OCCO2)Nc1ccc2c(c1)OCO2`, “inactive”; to `CC1=CC(=O)Nc2ncccc2O1`, 15.1 µM (active). As for `Cc1ccc(-n2nnnc2C(=Cc2ccc(N(C)C)cc2)c2nnnn2-c2ccc(C)cc2)cc1`, the Potency entry is “inactive”. As for `COc1ccc(OC)c(NC(=O)CSc2nc(-c3ccccc3)cc(=O)[nH]2)c1`, the Potency result is “inactive”. Under `CCS(=O)(=O)N1CCC(C(=O)Oc2ccc(Cl)cc2)CC1` stands “inactive”; under `O=C1C(Nc2cccc(O)c2)=C(N2CCCCC2)C(=O)c2ccccc21`, 19 µM (active); under `O=C(C1=C[C@H](c2ccccc2)C[C@H](OCc2ccc(CO)cc2)O1)N1CCN(Cc2ccccc2)CC1`, “inactive”. To `CN1C(=O)/C(=C2\SC(=S)N(NC(=O)c3cccnc3)C2=O)c2ccccc21` belongs 15.1 µM (active); to `O=C(Nc1ccc(S(=O)(=O)Nc2cnc3ccccc3n2)cc1)c1ccc(Cl)c([N+](=O)[O-])c1`, 2.13 µM (active); to `O=C(O)c1cc(-c2ccc(/C=C3\NC(=O)N(c4ccc(Cl)cc4)C3=O)o2)ccc1Cl`, 8.49 µM (active).

For the compound `CS(=O)(=O)c1ccc(C(=O)Nc2nc(-c3ccco3)c(-c3ccco3)s2)cc1`, the Potency is 13.5 µM (active).

Take `CC(C)c1ccc2oc(-c3ccc(NC(=O)c4ncn[nH]4)cc3)nc2c1`: the Potency was 12 µM (active).

For `CCn1cc(C(=O)OCC(=O)c2cc(C)n(-c3ccccc3F)c2C)c(=O)c2ccc(C)nc21`, the Potency was 16.9 µM (active). Take `O=C(O)CSc1ccc2nnc(-c3cccnc3)n2n1`: the Potency result was “inactive and 13.5 µM (active)”. To `S=C(Nc1ccc2c(c1)OCCO2)Nc1ccc2c(c1)OCO2` belongs “inactive”; to `CCOc1ccc(CCN2C(=O)C(=O)N([C@@H](Cc3ccccc3)CN3CCC[C@H]3CN3C(=O)C(=O)NC[C@@H]3Cc3ccccc3)C[C@@H]2Cc2ccccc2)cc1`, “inactive”; to `Cc1nc2c(C(=O)Nc3ccc(N4CCCC(O)C4)cc3)snc2c(=O)[nH]1` (stereo not drawn), “inactive”.
